Results filed as inconclusive are left out. Calls of active or inactive are those of the source. Calls follow the shape of the dose curve; as a rule, active = well fitted cell-killing curve with a large enough effect in the repeat runs; inconclusive = weak or mixed curves, or effect the other way; inactive = flat fitted curve, though single readings scatter.
Experiment: qHTS RealTime-Glo MT Cell Viability Assay in HepG2 cells - 40 hour (AID 1224870); also: nearly all actives have a fitted effect of over 50% in size
Conditions: RealTime-Glo luminescence; series mostly up to 76.8 µM
Description: National Center for Advancing Translational Sciences [NCATS]
NIH Chemical Genomics Center [NCGC]
U.S. Environmental Protection Agency [EPA]
National Institutes of Environmental Health Sciences [NIEHS]
National Toxicology Program [NTP]
U.S. Food and Drug Administration [FDA]
Measure of cell viability is critical in the cell-base assay. Analysis of cell viability is necessary for the characterization of cell responses to cytotoxic drugs and environmental stress. A RealTime-Glo MT Cell Viability Assay to monitor cell viability in real time of continues cell culture during 40 hours of compound treatment was used to screen Tox21 10K library compounds in HepG2 cells. The RealTime-Glo MT Cell Viability Assay is a nonlytic, homogeneous, bioluminescent method to measure cell viability in real time using a simple, plate-based method. The assay involves adding NanoLuc luciferase and a cell-permeant prosubstrate to cells in culture. Viable cells reduce the proprietary prosubstrate to generate a substrate for NanoLuc luciferase. This substrate diffuses from cells into the surrounding culture medium, where it is rapidly used by the NanoLuc Enzyme to produce a luminescent signal. The signal correlates with the number of viable cells, making the assay well suited for cytotoxicity studies.
Tox21 Assay Protocol Summary:
The mixture of HepG2 cell suspension and reagents were dispensed at 600cells/6 ul/well in 1536-well tissue culture treated black solid bottom plates using a Multidrop dispenser. After the assay plates were incubated at a 37 C/5% CO2 incubator for 5 hours, 23 nL of compounds dissolved in DMSO, positive and negative controls was transferred to the assay plate by a pintool work station. The plates were incubated at 37 C for 40 hours. The luminescence intensity were measured at 0h, 8h, 16h, 24h, 32h and 40h time points using ViewLux plate reader during compound treatment.

SMILES	outcome
CCCCC(CC)C(=O)Cl (stereo not given)	inactive
COC(C)(C)CCCC(C)C/C=C/C(C)=C/C(=O)OC(C)C (stereo not given)	inactive
C/C=C/c1ccc2c(c1)OCO2	inactive
CCOC(=O)CC(SP(=O)(OC)OC)C(=O)OCC (stereo not given)	inactive
Cc1ccc(O)c(C)c1	inactive
Oc1ccc(Cl)cc1	inactive
[N-]=[N+]=CC(=O)OC[C@H](N)C(=O)O	inactive
CNc1cnn(-c2cccc(C(F)(F)F)c2)c(=O)c1Cl	inactive
CNC(=O)O/N=C/C(C)(C)S(C)(=O)=O	inactive
CN(C)C(=O)Nc1cccc(C(F)(F)F)c1	inactive
O=C(O)Cc1ccccc1	inactive
CC[N+](=O)[O-]	inactive
CC(C)CCCCCCOC(=O)c1ccccc1C(=O)OCCCCCCC(C)C	inactive
CC(C)(C)C(=O)CCl	inactive
OCC(O)CCl (stereo not given)	inactive
Nc1cccc(Cl)c1	inactive
Cc1cc(Cl)ccc1OC(C)C(=O)O (stereo not given)	inactive
COc1cc(-c2ccc(N)c(OC)c2)ccc1N	inactive
CCOc1ccc(N)cc1	inactive
O=C(O)C1C(C(=O)O)C2(Cl)C(Cl)=C(Cl)C1(Cl)C2(Cl)Cl (stereo not given)	inactive

SMILES	outcome
O=C(O)C(Br)Br	inactive
Cc1cc(O)ccc1Cl	inactive
C[C@]12CC[C@H](O)CC1=CC[C@@H]1[C@@H]2CC[C@]2(C)C(=O)CC[C@@H]12	inactive
CN(C)CCC#N	inactive
OCCCCO	inactive
Cc1cccc(N)c1C	inactive
C=CC(=O)OCC(CC)CCCC (stereo not given)	inactive
Oc1c(Br)cc(Br)cc1Br	inactive
Clc1cnc(Oc2ccc(Oc3ncc(Cl)cc3Cl)cc2)c(Cl)c1	inactive
C=CCN=C=S	inactive
Cl/C=C/Cl	inactive
Cc1cccc(N)c1	inactive
N#Cc1cccc(C#N)c1	inactive
COP(=S)(OC)SCN1C(=O)c2ccccc2C1=O	inactive
CN(C)C(=O)Cl	inactive
CCNc1nc(Cl)nc(NC(C)C)n1	inactive
O=C(O)COc1ccccc1	inactive
CN(C)NC(=O)CCC(=O)O	inactive
Nc1cc(Cl)cc(Cl)c1	inactive
CC(=O)C1CCOC1=O (stereo not given)	inactive
